Bioassay records as filed in PubChem BioAssay.
POLK inh: inhibitors of human DNA polymerase kappa; Potency, µM (top dose mostly 107 µM), without a hit: at the top dose activity, negative = inhibition, usual class: inhibitors; Q9UBT6; actives 0.53% (n = 400,000); purified Pol kappa, fluorescent DNA synthesis assay, 10 min; further: on the % scale 0 is the no-effect control and ±100 the full control effect
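10 nM Pol kappa preincubated 15 min at room temperature with compounds, then reaction started with substrate at 50 nM final. Fluorescence read kinetically at 0 and 10 min; buffer-only wells served as negative control.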
TDP1 inh: TDP1 (human) enzyme inhibition. Potency, µM (titrated, usually from 130 µM), inactives show top-dose activity change, negative = inhibition, usual class: inhibitors. recombinant TDP1, AlphaScreen DNA substrate cleavage. actives 0.28% (n = 350,000). Q9NUW8; further: on the % scale 0 is the no-effect control and ±100 the full control effect; nearly all actives have a fitted effect of over 40% in size
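AlphaScreen read-out: signal falls as enzyme removes the 3' tyrosine-FITC from a 5'-biotinylated DNA oligo (15 nM, 5 min, RT). Enzyme was E. coli-made recombinant Tdp1 at 1 nM, exposed to compound for 15 min beforehand; beads 10 ug/ml, 10 min.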
POLH inh: blocks human DNA polymerase eta activity. Q9Y253. recombinant Pol eta, fluorescent DNA replication assay. Potency, µM (titrated, usually from 114 µM), without a hit: at the highest dose activity change, negative = inhibition, usual class: inhibitors. actives 1.2% (n = 390,000). AID 588591; further: on the % scale 0 is the no-effect control and ±100 the full control effect
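Pol eta at 10 nM preincubated with compounds 15 min at room temperature; reaction started with fluorescent substrate (50 nM final) and read kinetically at 0 and 10 min.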
Pol iota inh: inhibitors of human DNA polymerase iota. Q9UNA4. Pol iota fluorescent replication assay, 10 min. Potency, µM (doses to about 115 µM), for inactives: at the top dose activity, negative = inhibition, usual class: inhibitors. actives 1% (n = 390,000)
Target sequence (Q9UNA4 whole entry, looked up): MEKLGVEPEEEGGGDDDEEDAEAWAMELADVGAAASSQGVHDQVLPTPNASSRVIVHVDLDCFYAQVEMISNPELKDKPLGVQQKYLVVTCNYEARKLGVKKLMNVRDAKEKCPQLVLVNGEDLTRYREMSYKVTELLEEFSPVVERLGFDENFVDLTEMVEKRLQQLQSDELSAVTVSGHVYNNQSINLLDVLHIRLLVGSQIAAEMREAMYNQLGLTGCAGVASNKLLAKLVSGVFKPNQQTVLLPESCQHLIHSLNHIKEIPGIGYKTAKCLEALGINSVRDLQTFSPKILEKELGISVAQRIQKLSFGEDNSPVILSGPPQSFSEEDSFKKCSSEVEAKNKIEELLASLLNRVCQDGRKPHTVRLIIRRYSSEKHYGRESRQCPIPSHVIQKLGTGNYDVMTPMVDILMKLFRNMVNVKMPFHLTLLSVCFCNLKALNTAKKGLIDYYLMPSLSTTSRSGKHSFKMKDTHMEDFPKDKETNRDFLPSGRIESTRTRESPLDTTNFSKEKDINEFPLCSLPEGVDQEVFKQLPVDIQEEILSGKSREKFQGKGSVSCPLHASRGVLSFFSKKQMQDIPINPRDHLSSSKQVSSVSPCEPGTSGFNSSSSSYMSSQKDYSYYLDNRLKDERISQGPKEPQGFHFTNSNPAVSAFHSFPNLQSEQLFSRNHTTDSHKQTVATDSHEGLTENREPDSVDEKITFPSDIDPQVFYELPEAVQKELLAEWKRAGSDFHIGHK
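Pol iota at 10 nM preincubated 15 min with compounds at room temperature; reaction started with fluorescent substrate, 50 nM final. Fluorescence read kinetically at 0 and 10 min; buffer-only wells as negative control.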
FEN1 inhibitor: inhibitors of human flap endonuclease 1; Potency, µM (top dose mostly 114 µM), for inactives: at the highest dose activity change, negative = inhibition, hits mostly inhibitors; P39748; AID 588795; actives 0.35% (n = 390,000); Recombinant FEN1 flap cleavage, fluorescence, 15 min; further: on the % scale 0 is the no-effect control and ±100 the full control effect; nearly all actives have a fitted effect of over 65% in size
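Quantitative HTS format: each compound was titrated, incubated with 10 nM nuclease for 15 min at room temperature, then challenged with flap substrate at 50 nM final. Signal change over 15 min gave concentration–effect curves.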
POLB inh: DNA polymerase beta (human) inhibition. P06746. Pol beta primer extension/strand displacement, fluorescence kinetic. Potency, µM (top dose mostly 114 µM), without a hit: at the top dose activity change, negative = inhibition, most hits filed as inhibitors. actives 1.3% (n = 340,000); further: on the % scale 0 is the no-effect control and ±100 the full control effect
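Human Pol beta at 10 nM; strand-displacement substrate 50 nM final. Compound exposure 15 min at room temperature before start, reaction 10 min at room temperature.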
Active calls of the source: *; ? = inconclusive; nt = no result shown; ! = repeats disagree; [ ] = dose if it differs, or a comment. Sampled rows, rich in hits. Any-hit rate of the full collection: about 2.4%. The call rests on the fitted dose curve; in most records, active means well fitted curve in the direction sought with a large enough effect; inconclusive means small, poorly fitted or top-dose-only effect, or another doubt; inactive means no such curve, though single readings can be large; an effect the other way counts as inactive or inconclusive. Potency means the concentration at half of the fitted maximal effect.

SMILES	POLK inh	TDP1 inh	POLH inh	Pol iota inh	FEN1 inhibitor	POLB inh
CN(C)c1ccc(/C=C/c2ccnc3c2ccc2ccccc23)cc1	-6%	nt	nt	31%	-3%	nt
O=C1CCc2cc(S(=O)(=O)Nc3ccccc3-c3ccccc3)ccc2N1	nt	2%	nt	nt	nt	nt
Cc1ccc2nc(-c3ccc(NC(=O)c4ccco4)cc3)[nH]c2c1	-29%	5%	?	?	?	25µM*
CC1(C)CC(=O)C(N=Nc2cc(S(=O)(=O)N3CCOCC3)ccc2Cl)=C(O)C1	2%	?	-18%	3%	16%	22µM*
Cc1cc(-c2ccccc2)c2c(=O)[nH][nH]c2n1	-9%	0%	-18%	79µM*	-4%	0%
CCS(=O)(=O)c1ccc2oc(SCC(=O)c3ccco3)nc2c1	-11%	-2%	16µM*	?	-6%	0%
COc1ccc(CC2=C(O)c3ccccc3C(=O)C2=O)cc1	-1%	6%	-18%	?	-6%	23%
O=C(O)c1ccc(Nc2nc3ccccc3n3cnnc23)cc1	6%	-13%	-19%	26%	-16%	1%
CC1=NN(c2ccc(C(=O)O)cc2)C(=O)CC1	1%	3%	-16%	41%	1%	?
COc1ccccc1CNC(=O)C1CCCN(S(=O)(=O)c2ccc3c(c2)CCCN3C(C)=O)C1 (configuration not stated)	-6%[60.1 µM]	8%	-2%	5%	2%	1%
Cc1ccc(NC(=O)COC(=O)c2ccc3c(c2)NC(=O)C2CCCN32)cc1 (configuration not stated)	-6%	-1%	3%	7.9µM*	2%	16%
O=c1cc(CSc2nnnn2-c2ccccc2)nc(Nc2ccc(F)cc2)[nH]1	?	7%	?	45µM*	-7%	45µM*
CC(=O)c1ccc(S(=O)(=O)N2CCNC(=O)C2)cc1	-25%	-4%	22µM*	?	1%	nt
O=C(CSc1nc2ccccc2c(=O)[nH]1)Nc1ccc(C(=O)O)cc1	-21%	50µM*	0%	59%	1%	?
CCC(NC(=O)C1CCCO1)c1ccccc1 (configuration not stated)	-9%	2.2µM*	-22%	101%	0%	51%
CCC(c1nnc(SCc2nc3ccccc3s2)n1Cc1ccccc1)N(C)C (configuration not stated)	-3%	4%	-12%	-6%	-11%	9%
COc1ccc(OC)c(C2/C(=C(/O)c3ccccc3)C(=O)C(=O)N2Cc2ccco2)c1 (configuration not stated)	-3%	0%	-12%	61%	45µM*	20%
COc1ccc(C2=C(C)C(N3CCN(C(=O)c4ccco4)CC3)=NS2(=O)=O)cc1	-35%	-13%	-1%	?	-7%	50µM*
COC(=O)CSc1nc(-c2ccccc2)nc2ccc(F)cc12	-15%	3%	4%	12%	-20%	-2%
Cc1ccc(S(=O)(=O)N[C@H]2COC(=O)C/C=C\[C@@H](C)[C@H](NS(=O)(=O)c3ccc(C)cc3)COC(=O)[C@H](C)NC(=O)C/C=C\[C@H]2C)cc1	nt	5%[21 µM]	nt	nt	nt	nt
COc1cc(/C=N/NC(=O)c2ccc(COc3ccccc3Cl)o2)cc(Br)c1O	-29%	?	?	?	-22%	28µM*
CN1/C(=C/C=C(C#N)C#N)C=Cc2ccccc21	2%	3%	-2%	79µM*	13%	-4%
O=C(N/N=C/c1ccccn1)c1sc2ccccc2c1Cl	-33%	9%	?	-7%	?	45µM*
[S-]c1nnc(-c2ccc(Br)cc2)n1-c1ccccc1.[Zn+2]	-1%	nt	6%	2.8µM*	1%	0%
O=C1C(c2[nH]c3ccc(S(=O)(=O)O)cc3c2O)=Nc2ccc(S(=O)(=O)O)cc21	?	?	nt	25µM*	?	nt
O=C(CNC(=O)c1ccc2ccccc2c1)OC(C(=O)Nc1cc(C(F)(F)F)ccc1Cl)c1ccccc1 (configuration not stated)	nt	-13%	nt	nt	nt	nt
CC(C)c1ccc(NC(=O)c2cc3c([nH]c2=O)CC(C)(C)CC3=O)cc1	-2%	nt	nt	-8%	-10%	nt
